Screening results deposited in PubChem BioAssay by National Center for Advancing Translational Sciences (NCATS).
KB-V1 cytotox: KB-V1 MDR subline cytotoxicity | KB-V1 MDR cells viability, CellTiter-Glo, 72 h | 400,000 compounds, 3.4% hits | Potency, µM (highest dose often 46.1 µM), actives largely listed as cytotoxic; note: nearly all actives have a fitted effect of over 60% in size
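Drug-selected KB-V1 cells, grown in DMEM lacking phenol red with 10% FBS, receive compound titrations; after three days at 37 degrees C, surviving cell ATP is quantified by CellTiter-Glo luminescence and responses normalized and curve-fitted.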
HT1080 IDH1KD tx: kills HT-1080 cells with IDH1 knockdown. AID 686971. 360,000 compounds, 2% hits. HT-1080 IDH1 knockdown viability, ATP luminescence, 48 h. Potency, µM (top dose mostly 46.1 µM), hits mostly cytotoxic
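CellTiter-Glo luminescence after 48 h compound exposure at 37 degrees C of IDH1-knockdown HT-1080 cells in 5% FBS RPMI. %Activity scaled between DMSO wells and cell-free media wells, with curves fitted and assigned curve classes.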
ATXN viability: reduces viability in counter-screen for ATXN expression inhibitors; S2 cells (HEK-293 line with an ATXN2-luciferase reporter) viability, CellTiter-Fluor protease fluorescence, 24 h; 400,000 compounds, 0.49% hits; AID 651635; Potency, µM (doses to about 56.7 µM), usual class: cytotoxic; note: nearly all actives have a fitted effect of over 40% in size
HT1080-NT tox: kills 2HG-producing HT-1080-NT fibrosarcoma cells; HT-1080-NT fibrosarcoma viability, CellTiter-Glo ATP luminescence, 48 h; Potency, µM (titrated, usually from 46.1 µM), usual class: cytotoxic; 360,000 compounds, 1.6% hits; AID 686970;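 note: NT is the 2HG producing partner of a matched IDH1 knockdown line; nearly all actives have a fitted effect of over 55% in size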
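Fibrosarcoma NT cells, 750 per well in 5% FBS RPMI, were exposed to compound for 48 hours. Viability: CellTiter-Glo luminescence.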
KB-3-1 tox: KB-3-1 parental cell cytotoxicity. KB-3-1 viability, CellTiter-Glo ATP luminescence, 72 h. Potency, µM (titrated, usually from 46.1 µM), hits mostly cytotoxic. 400,000 compounds, 1.4% hits. AID 1347075; note: nearly all actives have a fitted effect of over 60% in size
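KB-3-1 cells, DMEM (no phenol red) + 10% FBS; compound by pin transfer, 72 h, 37 °C. Readout: CellTiter-Glo luminescence after 10 min. Data normalized, curve-fitted.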
ATXN2 expr inh: reduces ATXN2 reporter expression in HEK-293 cells; 360,000 compounds, 0.72% hits; Potency, µM (titrated, usually from 57 µM), actives largely listed as inhibitors; AID 1745845; HEK-293 ATXN2-luciferase reporter, luminescence, 24 h; note: nearly all actives have a fitted effect of over 55% in size
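qHTS (up to 57 uM final) was run with 24 h compound exposure of reporter cells at 37 °C. Each well was multiplexed: SteadyGlo luminescence measured ATXN2-luciferase expression after a fluorogenic Gly-Phe-AFC viability readout (25 uM final).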
Hits are given with their value; i = inactive; ? = inconclusive; nt = no result given; ! = not active in a repeat. In the library only some 6.2% were active in any assay of this set; here they are far more common. Calls come from the whole dose curve; as a rule, active = well fitted curve in the direction sought with a large enough effect; inconclusive = small, poorly fitted or top-dose-only effect, or another doubt; inactive = no such curve, though single readings can be large; an effect the other way counts as inactive or inconclusive.

SMILES	KB-V1 cytotox	HT1080 IDH1KD tx	ATXN viability	HT1080-NT tox	KB-3-1 tox	ATXN2 expr inh
CC(=O)Nc1cccc(-c2ccnc3c2CC(C(=O)NCCC(F)(F)F)O3)c1 (centres undefined)	i	21µM	?	?	?	i
COc1ccccc1NC(=O)c1nc(S(=O)(=O)Cc2ccccc2)ncc1Cl	?	3.7µM	?	12µM	7.3µM	?
COc1ccc(NC(=O)c2ccc(Br)o2)cc1	i	i	i	i	i	i
CCOc1ccccc1NC(=O)c1nc(S(=O)(=O)Cc2ccccc2)ncc1Cl	?	i	8.91µM	i	?	nt
CCCN1CNc2c(c(=O)[nH]c(=S)n2CCc2cccc(C)c2C)C1	nt	i	nt	i	nt	nt
NC(=O)c1ccc(NC(=O)C#Cc2ccccc2)cc1	i	16µM	?	21µM	23µM	i
O=C(NC(c1ccc(F)cc1)c1ccc2ccccc2n1)C1CCN(Cc2ccc(Oc3ccccc3)cc2)CC1 (centres undefined)	i	?	i	i	?	i
COc1cc(Nc2nc3ccccc3nc2NS(=O)(=O)c2ccc(NC(=O)c3ccc(C)c(OC)c3)cc2)cc(OC)c1	nt	nt	nt	nt	nt	i
CC[C@@]1(c2ccccc2OC)ON(c2ccccc2C(F)(F)F)C1=O	?	?	nt	i	?	22µM
O=C1/C(=N\S(=O)(=O)c2cccs2)C([n+]2ccccc2)=C([O-])c2ccccc21	i	i	11.2µM	?	6.51µM	nt
Cc1cccc(NC(=O)c2sc3nc(-c4ccccc4)cn3c2C)n1	20.6µM	i	?	i	i	?
O=C(CC(=O)c1ccccc1)Nc1ccccn1	i	i	i	i	i	i
Cc1cc(C)c(S(=O)(=O)Nc2ccc3oc4c(c3c2)CCCC4)cc1C	i	nt	i	nt	i	i
CCC(=O)N1CCc2cc(S(=O)(=O)NC(Cc3ccccc3)C(=O)Nc3ccccc3C)ccc21 (centres undefined)	i	nt	i	nt	i	i
Cc1ccc2nc(-c3ccc(C)c(NC(=O)COc4ccc(Cl)cc4)c3)oc2c1	i	nt	nt	nt	i	nt
CCOc1ccc(C2CC(=O)c3c([nH]c(C(=O)OC)c3C)C2)cc1OC (centres undefined)	?	?	i	?	i	i
NCCCCNc1ncnc2ccc(-c3ccc4c(c3)OCO4)cc12	i	nt	nt	nt	i	nt
O=C(NCC1CCCO1)c1nc2c(nnn2Cc2ccc(F)cc2)c(=O)[nH]1 (centres undefined)	i	i	i	i	i	i
Cc1nn(C(=O)c2ccccc2)c(C)c1Sc1ccc(Cl)cc1	7.3µM	nt	28µM	nt	?	25µM
COc1ccc(CN2CCN(C(=O)c3ccco3)CC2)cc1OCc1ccccc1	i	i	i	i	?	i
CCOC(=O)C1CCN(C(c2ccccc2OC)c2c(O)cc(C)n(CCOC)c2=O)CC1 (centres undefined)	i	nt	nt	nt	i	nt
Cc1cc(C)c2c(N)c3ccccc3nc2n1	?	?	nt	?	i	?
Cc1ccc(-c2noc(CSc3nnc(Cc4ccccc4)n3-c3ccc(Cl)cc3)n2)cc1	18µM	?	i	?	?	i
C=CCn1c2ccccc2c2nnc(SCC(=O)NC(C(=O)OC)C(C)C)nc21 (centres undefined)	8.2µM	i	i	i	i	i
Cc1ccc(S(=O)(=O)c2c(C)nn(-c3ccccc3)c2OC(=O)c2ccccc2F)cc1	i	nt	?	nt	i	i
SMILES	KB-V1 cytotox	HT1080 IDH1KD tx	ATXN viability	HT1080-NT tox	KB-3-1 tox	ATXN2 expr inh
COc1ccc(OC)c(-c2ccnc(-n3ncc(C(=O)N4CCN(CCO)CC4)c3C3CC3)n2)c1	nt	nt	i	nt	nt	nt
Oc1ccc(C=NNC(=S)Nc2ccc(F)cc2)c(O)c1	i	18µM	i	?	?	?
Cc1cc(C)n(-c2nnc3n2N=C(c2c[nH]c4ccccc24)CS3)n1	?	15µM	i	?	7.3µM	i
COc1ccc(CN2C(=O)C(NC(=O)c3ccc(C)cc3)(C(F)(F)F)N=C2c2ccccc2)cc1 (centres undefined)	i	nt	i	nt	i	i
CCOc1cc(/C=C/C(=O)c2ccc(OC)c(CN3CCOCC3)c2)cc(Br)c1O	?	23.1µM	i	?	?	?
COc1ccc(CNC(=O)C2CCCN(S(=O)(=O)c3ccc4c(c3)CCCN4C(C)=O)C2)cc1 (centres undefined)	i	i	i	i	21µM!	i
COCCCNc1ncnc2sc(C(=O)N3CCCCC3)c(C)c12	nt	nt	i	nt	nt	nt
COc1ccc(C2NC(=O)NC3=C2CCc2ccccc23)cc1 (centres undefined)	13µM	18µM	i	15µM	18µM	i
COc1cccc(C2CC(=O)Nc3c2c(=O)[nH]c2ncnn32)c1OC (centres undefined)	i	nt	i	nt	i	i
COc1nc(OC)nc(N2CCC(C(=O)NC3CCCCCC3)CC2)n1	10.3µM	i	i	i	i	i
Cc1ccccc1CS(=O)(=O)c1cnc2ccccc2n1	?	?	i	23µM	i	i
CC1CCCCN1C(=O)COC(=O)c1cc([N+](=O)[O-])ccc1N (centres undefined)	16µM	i	i	i	i	i
COc1ccc(C#Cc2c(-c3ccsc3)oc3ccc(N4CCOCC4)cc23)cc1	i	i	i	i	i	i
Cc1oc(-c2ccc(Cl)cc2)nc1CS(=O)CC(=O)NCCN1CCCCCC1 (centres undefined)	i	i	i	i	i	nt
COc1cc(NC(=O)CSc2nc(C3CC3)nc3ccccc23)cc(OC)c1	i	?	i	13µM	i	?
COc1ccc(C2CC(=O)c3cc(-c4nc(-c5cccc([N+](=O)[O-])c5)cs4)c(=O)n(-c4ccc(C)c(C)c4)c3C2)cc1 (centres undefined)	i	nt	i	nt	i	i
COc1cc(C2Nc3ccccc3C(=O)N2Cc2ccco2)ccc1O (centres undefined)	i	nt	nt	nt	i	nt
Cc1ccc(NC(=O)c2nc(S(=O)(=O)Cc3ccccc3C)ncc2Cl)cc1C	18.4µM	16.4µM	?	?	?	?
Cc1ccc(C(=O)Nc2cc3ccccc3oc2=O)cc1	4.1µM	i	i	i	3.3µM	?
CC(=C/c1ccccc1)/C=N/NC(=O)c1cccs1	?	i	i	i	i	i
COCc1c(C(=O)N2CCN(Cc3ccc(C#N)cc3)CC2)oc2ccccc12	13µM	i	i	i	?	i
